The source of these data is PubChem BioAssay.

The structures appear in SMILES notation. Records with an inconclusive call do not appear. The source made the active and inactive calls.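 Rule for the calls, unless noted: active = viability at or below 10% of carrier control in both of two separate runs; inconclusive = viability at or below 10% in only one of the two runs; inactive = the rest.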

Assay [1] is described as follows: Her2 expression decrease, cell viability multiplex – SKBR3 breast tumor cells, AlphaScreen, ATP viability, primary screen (AID 461;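 active = Her2 level under about 52% in both replicate screens, with viability over 70% of control, limit read from the data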;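 for Her2 level: lower value means less Her2 protein in the cells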;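 for viability: percent of carrier control wells set as 100% viability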). Particulars: SKBR3 Her2 protein level, 18-24 h, measured here: SKBR3 viability, ATP luminescence, at 10 µM. In general terms: Alpha assays give light when donor and acceptor beads are brought close together.
The target of assay [2] is Receptor tyrosine-protein kinase erbB-2 (Homo sapiens) (UniProt P04626). Described as above. The note with it: 18-24 h, at 10 µM, stronger effect = lower value.
Receptor tyrosine-protein kinase erbB-2 (Homo sapiens), sequence (P04626 whole entry, looked up): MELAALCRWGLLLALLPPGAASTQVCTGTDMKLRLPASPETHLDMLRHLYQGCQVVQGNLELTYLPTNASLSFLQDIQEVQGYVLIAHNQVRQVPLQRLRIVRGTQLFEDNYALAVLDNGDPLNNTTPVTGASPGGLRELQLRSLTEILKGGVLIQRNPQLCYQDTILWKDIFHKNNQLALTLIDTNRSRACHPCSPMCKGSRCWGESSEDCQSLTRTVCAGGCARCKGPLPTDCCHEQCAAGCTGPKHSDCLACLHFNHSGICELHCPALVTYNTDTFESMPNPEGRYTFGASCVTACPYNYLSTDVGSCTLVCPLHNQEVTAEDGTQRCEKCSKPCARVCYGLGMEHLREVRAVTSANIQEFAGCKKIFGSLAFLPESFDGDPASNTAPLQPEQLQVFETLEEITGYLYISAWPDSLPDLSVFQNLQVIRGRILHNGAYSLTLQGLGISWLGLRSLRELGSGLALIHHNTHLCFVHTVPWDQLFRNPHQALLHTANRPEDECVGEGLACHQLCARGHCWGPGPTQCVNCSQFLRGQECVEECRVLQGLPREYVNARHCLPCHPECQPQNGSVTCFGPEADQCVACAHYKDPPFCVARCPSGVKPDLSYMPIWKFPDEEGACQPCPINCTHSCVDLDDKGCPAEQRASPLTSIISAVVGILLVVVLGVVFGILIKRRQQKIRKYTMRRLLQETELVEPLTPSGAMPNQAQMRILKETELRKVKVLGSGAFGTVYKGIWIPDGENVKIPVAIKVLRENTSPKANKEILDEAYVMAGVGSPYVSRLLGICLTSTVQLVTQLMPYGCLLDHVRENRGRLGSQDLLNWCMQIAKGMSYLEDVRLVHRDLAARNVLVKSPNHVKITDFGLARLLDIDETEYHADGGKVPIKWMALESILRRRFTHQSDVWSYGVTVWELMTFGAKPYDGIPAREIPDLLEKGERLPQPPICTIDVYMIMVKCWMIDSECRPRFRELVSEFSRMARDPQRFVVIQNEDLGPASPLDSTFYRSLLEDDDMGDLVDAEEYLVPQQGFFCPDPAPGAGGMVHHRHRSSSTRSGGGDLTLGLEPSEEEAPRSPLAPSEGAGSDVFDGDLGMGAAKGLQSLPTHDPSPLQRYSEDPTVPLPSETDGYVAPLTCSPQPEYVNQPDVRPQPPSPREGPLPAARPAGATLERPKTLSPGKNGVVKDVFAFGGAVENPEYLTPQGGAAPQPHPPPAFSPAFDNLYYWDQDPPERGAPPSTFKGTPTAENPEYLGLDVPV
Assay [3] can be described thus: reduced viability of SK-BR-3 breast cancer cells – cell-based, 24 h, human, pilot screen (AID 572).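 Note: compound exposure lasted between 18 and 24 h rather than exactly 24 h; 100% = carrier-treated control wells.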 The note with it: SK-BR-3 viability, CellTiter-Glo luminescence, at 10 µM, stronger effect = lower value. For orientation: In ATP-based viability assays light output follows the ATP content of the culture.
Assay [4] can be described thus: HUVEC growth inhibition – cell-based, human, primary screen (AID 575;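 active = viability at or below 30% in both replicate assays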;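 note: 100% = median of untreated cell wells with 0.1% DMSO on each plate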). The note with it: HUVEC proliferation, CellTiter-Glo luminescence, 72 h; at 10 µM; stronger effect = lower value.
A short description of assay [5]: H69AR cell proliferation blockers – human, duplicate replicates, primary screen (AID 580;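 active = viability at or under a set limit in both replicates, limit being median viability minus 3 SD, cut at about 48% in these data, passing the limit was not always enough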;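 note: 100% = mean luminescence of untreated wells and 0% = no signal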). The note with it: H69AR lung tumor cells viability, ATP luminescence, 72 h; at 10 µM; stronger effect = lower value.
Assay [6] can be described thus: MRP1 drug-resistance reversers in H69AR cells – cell-based, doxorubicin co-treatment, pilot screen (AID 601;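 active = viability loss from added drug above about 55%, and viability with drug at most 40%, in both replicates, limit read from the data, passing the limit was not always enough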). Particulars: CellTiter-Glo, 72 h, at 10 µM; for differential viability (reversal): stronger effect = higher value.
A short description of assay [7]: yeast transport mutant growth inhibition pilot in 384-well plates, post-Golgi transport modulator project (AID 636; in the data active = inhibition above about 31%). The note with it: absorbance 615 nm, about 18 h, stronger effect = higher value.
Assay [8] in a line: growth suppression of yeast trafficking mutant, preliminary HTS, modulators of trafficking downstream of Golgi apparatus project, 1536-format plate, OD 615 nm (AID 637; in the data active = inhibition above about 30%). The note with it: yeast transport mutant growth, absorbance 615 nm, 18 h; stronger effect = higher value.
Assay [9] is described as follows: S. cerevisiae growth inhibition in permissive medium (OD615), pilot counter-assay for S. cerevisiae lifespan shortening project, permissive growth control (AID 705;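 active = growth inhibition above 25% in both replicates, a cutoff set 3 SD above the mean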). The note with it: OD615, 24 h, at 10 µM, stronger effect = higher value.
Assay [10] is described as follows: S. cerevisiae growth inhibition in restrictive medium, OD615, pilot screen, restrictive growth control, yeast lifespan reduction project (AID 706;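 active = growth inhibition above a set limit, 3 SD over mean compound inhibition, in both replicates, cut at about 43% in these data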;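 note: modified DeaD lifespan yeast strain shifted to restrictive glucose medium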). The note with it: OD615, 48 h, at 10 µM, stronger effect = higher value.
A short description of assay [11]: doxorubicin toxicity protection in MRP-1 cells – H69AR cells, CellTiter-Glo, duplicate, MRP-1 activator project, pilot screen (AID 807;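 active = viability increase at or above a cutoff of the median across tested compounds plus 3 SD, cut at about 8.5% in these data, passing the limit was not always enough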;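 note: compound pretreatment 18-22 h then 72 h combined with doxorubicin; 0% = doxorubicin alone and 100% = vehicle without doxorubicin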). Particulars: H69AR viability with doxorubicin, CellTiter-Glo luminescence; at 10 µM; stronger effect = higher value.
Assay [12] in a line: viability of HCT116 without oncogenic beta-catenin – human colon tumor cells, pilot screen (AID 823;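 active = cell viability at or below a set limit in both duplicate runs, the limit being the all-compound median minus 4 SD, cut at about 23% in these data, passing the limit was not always enough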;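 note: 0% = wells killed by 20 µM Hyamine and 100% = untreated DMSO cell wells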). Particulars: HCT116 beta-catenin knockout viability, CellTiter-Glo, 60 h; at 10 µM; stronger effect = lower value.
Assay [13] is described as follows: viability of PTEN-null HCT116 cells – cell-based, HCT116 clonal line, CellTiter-Glo, pilot screen (AID 824;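 active = viability at or below 27.92% in each of two runs, the all-compound median minus 4 SD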;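 note: 0% = 20 µM Hyamine control and 100% = vehicle cell control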). The note with it: HCT116 PTEN-deleted viability, 60 h, at 10 µM, stronger effect = lower value.
A short description of assay [14]: RAM pathway blockade in budding yeast – dse1pr::URA3 reporter, 5-FOA selection, pilot screen (AID 869;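 active = inhibition over a set limit, the all-compound mean plus 3 SD, in both replicate runs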;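 note: 0% = DMSO wells with no growth and 100% = 10 µM 1-NA-PP1 with full growth; RAM network block rescues cells from 5-FOA so hits raise OD615 growth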). The note with it: S. cerevisiae dse1pr::URA3 5-FOA growth, OD615, 2 d; at 10 µM; stronger effect = higher value; strain carries analog-sensitive mutant Cbk1 kinase.
Assay [15] in a line: RAM signaling pathway blockade in yeast – S. cerevisiae, Pdr1DBD-CYC8 efflux-inhibited sensitized strain, primary screen (AID 1298;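 active = RAM network inhibition above 8.4% in each of two replicates, 3 SD over the compound average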;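 note: 0% = DMSO untreated cells without growth and 100% = 10 µM 1-NA-PP1 full growth; higher means more yeast growth rescued from 5-FOA killing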). The note with it: S. cerevisiae cbk1-as DSE1-URA3 strain, 5-FOA growth OD615, 2 d; at 50 µM; stronger effect = higher value.
Setting [16] is: H69AR cells + 2 uM doxorubicin, measured here: viability with 2 uM doxorubicin, stronger effect = lower value.
Where [17] appears, read: H69AR cells, compound alone cytotoxicity.

Broadly, the viability is a read-out of living cells in per cent, often relative to untreated cells. For orientation: inhibition means the relative decrease from the control value, in per cent. `C=CCSc1nc2sc(C)c(C)c2c(=O)[nH]1`: the viability was 97.5% in [1]; 97.5% (inactive) in assay [3]; 83.3% (inactive) in [4]; 90.7% (inactive) in assay [5]; 80.8% in [6] (setting [16]); 90.7% in [6] (setting [17]). The viability in assay [12] was 109% (inactive); in [13] it was 89% (inactive). For the same compound, the Her2 level in assay [2] was 107% (inactive). For the same compound, the differential viability (reversal) in assay [6] (H69AR cells + 2 uM doxorubicin) is 9.9% (inactive). Further, the inhibition is -5.87% (inactive) in assay [7], -10.3% (inactive) in assay [8] and 1.19% (inactive) in assay [14]. Also, the values for the growth inhibition in assay [9] and in assay [10] were -7.21% (inactive) and -12.2% (inactive), respectively. Further, the viability increase in [11] is 0.97% (inactive). The RAM network inhibition in assay [15] was 4.66% (inactive).

`CCOC(=O)N1CCC(c2cc(=O)n3[nH]c(C)c(-c4ccc(F)cc4)c3n2)CC1`: the viability in [1] was 67%; in assay [3], 67% (inactive); in assay [4], 7% (active); in assay [5], 21.3% (active); in assay [6] (setting [16]) it was 65.5%; in [6] (setting [17]) it was 21.3%. Also, the figures for the viability in assay [12] and in assay [13] were 15.8% (active) and 19.7% (active), respectively. Also, the Her2 level in assay [2] is 80.5% (inactive). Further, the differential viability (reversal) in [6] (H69AR cells + 2 uM doxorubicin) was -44.2% (inactive). The inhibition in assay [7] is 0.38% (inactive); in [8], -0.33% (inactive); in assay [14], 0.04% (inactive). The growth inhibition in assay [9] is 2.81% (inactive); in assay [10], 9.87% (inactive). In assay [11], the viability increase was 0.52% (inactive). Besides, in [15], the RAM network inhibition is 0.41% (inactive).

On to `COc1cc(NC(=O)C2C3C=CC(C3)C2C(=O)O)c(OC)cc1Cl` (stereo not given), for which the viability in [1] is 86%; in assay [3] it was 86% (inactive); in assay [4] it was 98.4% (inactive); in assay [5] it was 98.3% (inactive); in [6] (setting [16]), 93.9%; in [6] (setting [17]) it was 98.3%. Moreover, the viability in [12] was 101% (inactive); in assay [13], 91.8% (inactive). In addition, the Her2 level in assay [2] is 95% (inactive). Moreover, the differential viability (reversal) in assay [6] (H69AR cells + 2 uM doxorubicin) was 4.4% (inactive). The inhibition was -2.16% (inactive) in assay [7], -3.61% (inactive) in assay [8] and 2.7% (inactive) in [14]. Moreover, the growth inhibition in assay [9] is -4.4% (inactive); in [10], -20.4% (inactive). For the same compound, the viability increase in assay [11] was -1.99% (inactive). Also, in [15], the RAM network inhibition is 1.54% (inactive).

As for `COCCCNC(=O)Cn1cc2c(n1)CCC(C)C2` (stereo not given), the viability in [1] was 112%; in assay [3], 112% (inactive); in assay [4], 90.5% (inactive); in assay [5] it was 90.1% (inactive); in [6] (setting [16]) it was 91.8%; in assay [6] (setting [17]), 90.1%. Further, the viability in assay [12] was 104% (inactive); in assay [13], 102% (inactive). For the same compound, in [2], the Her2 level was 100% (inactive). Also, the differential viability (reversal) in assay [6] (H69AR cells + 2 uM doxorubicin) was -1.69% (inactive). Also, the results for the inhibition in assay [7], in [8] and in assay [14] were 0% (inactive), 0.17% (inactive) and 1.82% (inactive), respectively. The values for the growth inhibition in assay [9] and in assay [10] were -1.62% (inactive) and 5.27% (inactive), respectively. In addition, the viability increase in [11] is 0.05% (inactive). Also, the RAM network inhibition in [15] is -0.72% (inactive).

Take `O=C(C1CCN(c2nnc(-n3cccc3)s2)CC1)N1CCc2ccccc2C1`: the viability was 88% in assay [1]; 88% (inactive) in [3]; 58.6% (inactive) in assay [4]; 77.9% (inactive) in assay [5]; 76.1% in assay [6] (setting [16]); 77.9% in [6] (setting [17]). The viability is 97% (inactive) in assay [12] and 94.1% (inactive) in assay [13]. Moreover, in [2], the Her2 level is 93.5% (inactive). For the same compound, the differential viability (reversal) in assay [6] (H69AR cells + 2 uM doxorubicin) was 1.77% (inactive). In addition, the inhibition was -0.26% (inactive) in [7], -6% (inactive) in assay [8] and 3.21% (inactive) in assay [14]. The growth inhibition is 1.58% (inactive) in [9] and 1.25% (inactive) in [10]. Also, the viability increase in [11] is -1.4% (inactive). In addition, the RAM network inhibition in assay [15] was 6.43% (inactive).
